Laboratory results published in PubChem BioAssay (NCI).
This is part of a sample that, as a whole, favours compounds with a hit. Of some 83,000 tested, about 20% had one in any assay.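 96-well plates, one dose, 48 hours. Percent growth reported; active if below 10.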 The source made the active and inactive calls.

The molecules below were run on M14 melanoma (assay: NCI-60 one-dose screen, 48 h (100 = growth as untreated, 0 = no growth, -100 = all killed)). Conditions: 10 µM unless noted.

Compound	growth
O=c1oc2c(cnc3ccccc32)cc1-c1cccc(Cl)c1	112% (inactive)
CCOC(=O)c1c(C)nc2c(c1N)C(=O)C(=O)N2Cc1ccc(OC)cc1	68.8% (inactive)
CCNC(=O)N1CCc2c(Br)c3c(c(OC)c2C1Cc1ccc(OC)cc1)OCO3 (stereo not drawn)	11.6% (inactive)
COc1cc2c(c(OC)c1OC)CCC(c1cccc(C(=O)Nc3ccc(Br)cc3)c1)O2 (stereo not drawn)	70.5% (inactive)
OC1CSSC1Cn1cnc2c(Nc3ccc(OCc4cccc(F)c4)c(Cl)c3)ncnc21 (stereo not drawn)	-81.1% (active)
Cc1ccc(OCCOCCOCCOc2ccc(C)n(O)c2=S)c(=S)n1O	36% (inactive)
C=CN(C(=O)N1CCN(c2cc3c(cc2F)c(=O)c(C(=O)O)cn3C2CC2)CC1)c1nc(-c2ccc(Cl)cc2)cs1	60.2% (inactive)
C#CCOc1cccc(Nc2ncnc3cc(NC(=O)CCl)ccc23)c1	-56.1% (active)
Cc1nc2ccccc2c(/C=C/c2ccc(F)cc2)c1C(=O)/C=C/c1ccccc1	12.4% (inactive)
COc1cc(/C=C/C(=O)N2CCN(C(=O)c3cc(OC)c(OC)c(OC)c3)CC2)ccc1OCCCOc1cc2c(cc1OC)C(=O)N1CCC[C@H]1C=N2	-80.2% (active)
O=C(NC1CCC(Br)CC1)C1CCCC(S(=O)(=O)NC2CCCCC2)C1 (stereo not drawn)	22.1% [25 µM] (inactive)
COc1cc(/C=C/c2cn[nH]c2-c2ccc(C)cc2)cc(OC)c1OC	-3.71% (active)
COc1ccc(C/C(C)=C(\c2ccc(Cl)cc2)c2ccc(OCCN3CCCC3)cc2)cc1	62.9% (inactive)
